# Reference: PubChem BioAssay AID1814 (Broad Institute, 2009)
# Out of some 300,000 compounds screened, about 22,000 (7.3%) were called active. About 2% were inconclusive and are not listed. This excerpt belongs to a sample that is enriched for actives. Values without a mark were called inactive. No stated cut-off is given here; in the data, active means activity score below about -60%; inconclusive means mostly about -28% to -61%; inactive means positive scores.
# Assay: Activators working through SNCA 5'UTR binding (MLPCN) (AID 1814)
# Details: alpha-synuclein 5'UTR reporter, activators screen; hits give low values; tested at 7.5 µM
row,Compound,activity score
1,CN(C)c1ccc(/C=N/NC(=O)c2ccc(Cn3cc(Br)cn3)o2)cc1,-69.3% (active)
2,Clc1ccc(Nc2nc(-c3cccs3)cs2)nc1,-244% (active)
3,Cc1cccc(-[n+]2c(-c3cccc(Br)c3)[nH]c3nc4ccccc4nc32)c1,73.9%
4,COC(=O)c1ccc2c(C(C)(C)O)c(C(C)(C)O)[nH]c2c1,-87.7% (active)
5,Fc1ccc(-c2csc(-c3ccc(C4SCCS4)cc3)n2)cc1F,-125% (active)
6,CCn1c(/C=C/c2ccc([N+](=O)[O-])o2)nc2ccccc2c1=O,-353% (active)
7,COc1ccccc1-c1nnc(-c2ccc(F)cc2)o1,-122% (active)
8,O=C(Nc1cccc([N+](=O)[O-])c1)N1CCc2ccccc2C1,-99.5% (active)
9,COc1cccc(NC(=S)C(C#N)=C2N(C)c3ccccc3N2C)c1,-86.1% (active)
10,O=c1cc(-c2ccccc2)[nH]c2cc(F)ccc12,93.3%
11,Cc1cc(C(=O)NCCc2ccc(Cl)cc2)c(C)o1,-131% (active)
12,O=C(CSc1ccccc1)Nc1ccc(NC(=O)c2ccco2)cc1,-68.2% (active)
13,CCc1c(C)sc(NC(=O)c2cccs2)c1C(N)=O,-151% (active)
14,CCC(CC)c1nnc(NC(=O)/C=C/c2ccco2)s1,-153% (active)
15,CCN(CC)c1ccc(/C=N/NC(=O)c2cnccn2)c(O)c1,72.3%
16,O=C(Nc1ccc([N+](=O)[O-])cc1)OCCc1ccccn1,-144% (active)
17,O=C1/C(=C/c2ccc3c(c2)OCO3)CCC/C1=C\c1ccc2c(c1)OCO2,-83.5% (active)
18,CC1=CC(=C(C#N)c2nc3ccccc3s2)C=C(C)N1c1ccc(F)cc1F,-123% (active)
19,C1=C(CCNc2ncnc3c2cnn3-c2ccccc2)CCCC1,-141% (active)
20,CCOc1ccc(NC(=O)CCNC(=O)c2ccc(Br)cc2)cc1,-69.9% (active)
21,COc1ccc(CC(=O)N/N=C(\C)c2ccccn2)cc1,77.7%
22,Cc1noc(C)c1CCC(=O)N1CCCC(CO)(Cc2ccccc2)C1 (stereo not drawn),-110% (active)
23,COc1cccc(C(=O)Nc2nc3ccc(S(C)(=O)=O)cc3s2)c1,-102% (active)
24,CC1C/C(=N/NC(=O)c2cccs2)CC(C)(C)C1 (stereo not drawn),-101% (active)
25,Cc1ccc2c(c1)NCC(C(=O)NC1CCC(C)CC1)O2 (stereo not drawn),-67.9% (active)
26,C=CCNC(=O)c1cc(-c2ccccc2O)on1,-65.4% (active)
27,Cc1ccc(C(=O)NC(=S)Nc2ccccc2C)cc1,-122% (active)
28,CC(C)(C)C(=O)c1cnc(Nc2ccccc2)s1,-123% (active)
